In test [1] the target is Adra2b (gene 24174) (UniProt P19328). Put plainly: NVS_GPCR_rmAdra2B: NovaScreen (NVS) G Protein-Coupled Receptor Assay for hybird cells Adrenergic, Alpha 2B Receptor (Adra2B) (AID 2283306). An outline of the steps:
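Compounds screened first at 25 uM in duplicate, with actives followed up in concentration-response; specific radioligand displacement from hybrid neuroglioma/blastoma cell membrane preparations measured by filter scintillation counting after 1 h, normalized to DMSO.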

Test [2] has as its target rat Corticotropin Releasing Factor Receptor (CRF), Crhr1 (gene 58959) (UniProt P35353). In words: NVS_GPCR_rCRF: NovaScreen (NVS) G Protein-Coupled Receptor Assay for rat Corticotropin Releasing Factor Receptor (CRF) (AID 2283300). An outline of the steps: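 Single-concentration (25 uM, duplicate) radioligand binding on rat cortical membrane preparations, counted by scintillation after 2 h. Activity scored as signal loss relative to DMSO negative control.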

Test [3] concerns the target rat Histamine Receptor (H3), Hrh3 (gene 85268) (UniProt Q9QYN8). In words: NVS_GPCR_rH3: NovaScreen (NVS) G Protein-Coupled Receptor Assay for rat Histamine Receptor (H3) (AID 2283303). The method in brief:
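Filter-binding radioligand competition on rat forebrain membranes, 1 h incubation; compounds screened at 25 µM in duplicate and followed in concentration series to 50 µM, loss of bound signal vs DMSO.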

The target of test [4] is Metabotropic glutamate receptor 1 (Rattus norvegicus) (UniProt P23385). In words: NVS_GPCR_rmMGluR1: NovaScreen (NVS) G Protein-Coupled Receptor Assay for rat Glutamate Metabotropic Receptor 1 (MGluR1) (AID 2283305). An outline of the steps: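 Binding to native receptor from rat cerebellum extract, measured as displacement of a radioligand (scintillation counting, filter separation) after 1 hour. Compounds tested at 25 uM in duplicate, then titrated to a 50 uM maximum.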

Test [5] has as its target rat Neurotensin Receptor (NTS), Ntsr1 (gene 366274) (UniProt P20789). In words: NVS_GPCR_rNTS: NovaScreen (NVS) G Protein-Coupled Receptor Assay for rat Neurotensin Receptor (NTS) (AID 2283308). The method in brief:
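Single-point duplicates at 25 uM, then concentration series to 50 uM max for hits, measured radioligand displacement on rat forebrain membrane preparations. Bound label counted by filtration scintillation at 1 h; signal loss relative to DMSO fitted.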

Test [6] has as its target rat Neurokinin-1 Receptor (NK1), Tacr1 (gene 24807) (UniProt P14600). In words: NVS_GPCR_rNK1: NovaScreen (NVS) G Protein-Coupled Receptor Assay for rat Neurokinin-1 Receptor (NK1) (AID 2283309). An outline of the steps:
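Competitive radioligand binding to NK1 in rat submaxillary membranes, 1 h incubation, filtration and scintillation read-out. Compounds first screened at 25 uM in duplicate, then concentration-response for actives; signal loss relative to DMSO.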

Test [7] has as its target rat Opioid Receptor, Non-selective Sodium (Na+) Binding, Oprm1 (gene 25601) (UniProt P33535). In words: NVS_GPCR_rOpiate_NonSelectiveNa: NovaScreen (NVS) G Protein-Coupled Receptor Assay for rat Opioid Receptor, Non-selective Sodium (Na+) Binding (AID 2283311). The method in brief:
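Filtration radioligand binding on rat forebrain membrane preparations, read 1.5 h after dosing. Single-concentration 25 µM primary screen in duplicate, followed by singleton concentration series to 50 µM max for actives; DMSO baseline.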

For test [8], the target named is rat Neurokinin-3 Receptor (NK3), Tacr3 (gene 24808) (UniProt P16177). Put plainly: NVS_GPCR_rNK3: NovaScreen (NVS) G Protein-Coupled Receptor Assay for rat Neurokinin-3 Receptor (NK3) (AID 2283310). The method in brief:
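Filter-based radioligand displacement on rat cortex membrane preparations, read by scintillation 2 h post-dose. Chemicals first tested in duplicate at 25 uM; actives followed up in concentration series with a 50 uM maximum.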

The target of test [9] is rat Gamma-Aminobutyric Acid Type B Receptor (GABBR), Gabbr1 (gene 81657) (UniProt Q9Z0U4). In words: NVS_GPCR_rGABBR: NovaScreen (NVS) G Protein-Coupled Receptor Assay for rat Gamma-Aminobutyric Acid Type B Receptor (GABBR) (AID 2283301). As to the method:
NVS_GPCR_rGABBR is a biochemical, single-readout assay that uses extracted gene-proteins from Rat cortical membranes in a tissue-based cell-free assay. Measurements were taken 1 hour after chemical dosing in a 96-well plate.NVS_GPCR_rGABBR is one of one assay component(s) measured or calculated from the NVS_GPCR_rGABBR assay. It is designed to make measurements of radioligand binding, a form of binding reporter, as detected with scintillation counting signals by Filter-based radiodetection technology.Data from the assay component NVS_GPCR_rGABBR was analyzed into 1 assay endpoint. This assay endpoint, NVS_GPCR_rGABBR, was analyzed in the positive analysis fitting direction relative to DMSO as the negative control and baseline of activity. Using a type of binding reporter, loss-of-signal activity can be used to understand changes in the binding as they relate to the gene Gabbr1. Furthermore, this assay endpoint can be referred to as a primary readout, because the performed assay has only produced 1 assay endpoint. To generalize the intended target to other relatable targets, this assay endpoint is annotated to the gpcr intended target family, where the subfamily is metabotropic glutamate receptor. […]

The target in test [10] is rat Glutamate Metabotropic Receptor 5 (MGluR5), Grm5 (gene 24418) (UniProt P31424). Put plainly: NVS_GPCR_rmMGluR5: NovaScreen (NVS) G Protein-Coupled Receptor Assay for rat Glutamate Metabotropic Receptor 5 (MGluR5) (AID 2283307). An outline of the steps:
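Compounds first screened in duplicate at 25 uM, then in concentration series up to 50 uM if over threshold. Radioligand displacement on rat whole-brain membranes, filtration and scintillation counting after 1.5 h; binding loss relative to DMSO.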

Values joined by “and” are separate entries in the source; they are usually repeats but may differ in a detail not shown here. Equal values may be shown once. Records with an inconclusive call do not appear. Where a structure was tested more than once in an assay, its records may differ in their call. Active and inactive are the calls of the source. Rule for the calls: active = hit-call score of the fitted dose curve at least 0.9, where 1 is the maximum; inconclusive = response in the unintended direction; inactive = score below 0.9.

Consider 23 compounds from PubChem BioAssay (EPA / NIEHS).

Adra2b (gene 24174), sequence (P19328 whole entry, looked up): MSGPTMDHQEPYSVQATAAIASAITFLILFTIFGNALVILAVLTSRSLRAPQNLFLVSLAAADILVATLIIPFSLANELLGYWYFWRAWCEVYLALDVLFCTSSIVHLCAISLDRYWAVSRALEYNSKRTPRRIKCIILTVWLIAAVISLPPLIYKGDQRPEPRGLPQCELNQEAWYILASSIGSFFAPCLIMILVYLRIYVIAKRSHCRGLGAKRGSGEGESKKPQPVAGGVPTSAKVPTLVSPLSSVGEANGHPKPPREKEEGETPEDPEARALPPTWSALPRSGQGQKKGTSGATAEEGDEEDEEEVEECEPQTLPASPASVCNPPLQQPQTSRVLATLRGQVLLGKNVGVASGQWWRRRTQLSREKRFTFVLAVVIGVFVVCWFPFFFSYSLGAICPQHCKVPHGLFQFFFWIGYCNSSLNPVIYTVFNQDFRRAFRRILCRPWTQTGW
rat Opioid Receptor, Non-selective Sodium (Na+) Binding, Oprm1 (gene 25601), sequence (P33535 whole entry, looked up): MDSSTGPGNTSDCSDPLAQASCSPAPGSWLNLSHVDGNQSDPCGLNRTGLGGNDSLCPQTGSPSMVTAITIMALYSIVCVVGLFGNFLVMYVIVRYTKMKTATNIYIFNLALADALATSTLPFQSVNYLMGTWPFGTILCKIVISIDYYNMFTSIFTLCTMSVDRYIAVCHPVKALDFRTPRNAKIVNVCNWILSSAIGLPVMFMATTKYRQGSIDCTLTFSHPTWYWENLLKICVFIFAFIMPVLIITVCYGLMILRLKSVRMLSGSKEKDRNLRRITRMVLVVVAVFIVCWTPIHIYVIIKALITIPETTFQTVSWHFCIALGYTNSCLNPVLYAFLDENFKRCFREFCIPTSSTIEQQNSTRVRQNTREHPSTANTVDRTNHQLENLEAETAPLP
Metabotropic glutamate receptor 1 (Rattus norvegicus), sequence (P23385 whole entry, looked up): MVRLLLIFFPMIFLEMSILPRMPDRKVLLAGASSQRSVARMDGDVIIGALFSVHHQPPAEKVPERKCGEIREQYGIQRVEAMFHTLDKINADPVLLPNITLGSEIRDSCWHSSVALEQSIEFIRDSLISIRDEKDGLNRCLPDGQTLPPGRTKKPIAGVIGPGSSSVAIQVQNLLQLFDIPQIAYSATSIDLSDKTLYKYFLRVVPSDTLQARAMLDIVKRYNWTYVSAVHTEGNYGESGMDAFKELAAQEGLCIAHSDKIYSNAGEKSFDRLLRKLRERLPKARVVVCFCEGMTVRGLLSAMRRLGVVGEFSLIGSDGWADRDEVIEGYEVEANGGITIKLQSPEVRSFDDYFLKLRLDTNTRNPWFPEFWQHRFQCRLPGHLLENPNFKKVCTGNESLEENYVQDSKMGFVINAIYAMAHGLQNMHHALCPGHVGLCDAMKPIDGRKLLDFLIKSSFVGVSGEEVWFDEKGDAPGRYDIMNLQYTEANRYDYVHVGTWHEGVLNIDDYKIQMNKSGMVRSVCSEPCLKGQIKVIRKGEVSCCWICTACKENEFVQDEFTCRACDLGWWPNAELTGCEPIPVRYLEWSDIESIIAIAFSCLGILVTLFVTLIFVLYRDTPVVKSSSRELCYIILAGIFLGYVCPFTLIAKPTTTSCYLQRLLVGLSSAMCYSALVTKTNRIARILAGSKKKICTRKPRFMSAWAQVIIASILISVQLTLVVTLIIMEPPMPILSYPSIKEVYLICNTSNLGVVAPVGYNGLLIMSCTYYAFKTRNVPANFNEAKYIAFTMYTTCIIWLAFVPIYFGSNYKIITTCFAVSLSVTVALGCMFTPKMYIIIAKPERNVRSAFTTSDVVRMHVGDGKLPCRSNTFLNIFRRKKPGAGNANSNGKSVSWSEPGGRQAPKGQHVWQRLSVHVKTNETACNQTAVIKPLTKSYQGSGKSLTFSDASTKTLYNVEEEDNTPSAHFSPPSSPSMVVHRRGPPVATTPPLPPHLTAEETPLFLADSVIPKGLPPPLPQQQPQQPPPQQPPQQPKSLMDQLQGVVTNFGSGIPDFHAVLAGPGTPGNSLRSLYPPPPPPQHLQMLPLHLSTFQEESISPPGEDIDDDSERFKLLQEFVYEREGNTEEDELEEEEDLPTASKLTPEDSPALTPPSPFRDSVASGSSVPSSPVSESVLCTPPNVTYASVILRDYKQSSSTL
rat Histamine Receptor (H3), Hrh3 (gene 85268), sequence (Q9QYN8 whole entry, looked up): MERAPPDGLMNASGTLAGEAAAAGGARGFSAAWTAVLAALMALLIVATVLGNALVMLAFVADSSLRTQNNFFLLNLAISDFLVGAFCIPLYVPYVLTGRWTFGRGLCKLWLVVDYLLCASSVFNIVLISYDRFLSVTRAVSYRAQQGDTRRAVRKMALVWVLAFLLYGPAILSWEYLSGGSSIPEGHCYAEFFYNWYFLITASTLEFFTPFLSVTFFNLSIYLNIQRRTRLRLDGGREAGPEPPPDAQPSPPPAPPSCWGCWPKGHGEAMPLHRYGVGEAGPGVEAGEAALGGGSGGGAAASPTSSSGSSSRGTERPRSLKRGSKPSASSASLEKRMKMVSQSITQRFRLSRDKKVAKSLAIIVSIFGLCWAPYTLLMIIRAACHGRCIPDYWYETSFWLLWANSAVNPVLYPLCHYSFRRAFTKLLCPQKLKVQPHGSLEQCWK
rat Neurokinin-1 Receptor (NK1), Tacr1 (gene 24807), sequence (P14600 whole entry, looked up): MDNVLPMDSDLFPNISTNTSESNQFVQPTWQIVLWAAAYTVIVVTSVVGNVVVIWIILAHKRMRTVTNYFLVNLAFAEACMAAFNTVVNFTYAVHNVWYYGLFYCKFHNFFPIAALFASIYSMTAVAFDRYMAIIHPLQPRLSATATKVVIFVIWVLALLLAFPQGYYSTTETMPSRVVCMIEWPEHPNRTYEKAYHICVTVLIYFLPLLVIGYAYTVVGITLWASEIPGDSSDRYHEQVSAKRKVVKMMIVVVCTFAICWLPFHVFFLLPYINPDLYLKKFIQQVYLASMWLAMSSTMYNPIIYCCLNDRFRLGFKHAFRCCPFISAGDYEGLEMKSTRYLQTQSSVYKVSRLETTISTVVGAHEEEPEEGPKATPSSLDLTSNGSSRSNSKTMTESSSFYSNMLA
rat Neurotensin Receptor (NTS), Ntsr1 (gene 366274), sequence (P20789 whole entry, looked up): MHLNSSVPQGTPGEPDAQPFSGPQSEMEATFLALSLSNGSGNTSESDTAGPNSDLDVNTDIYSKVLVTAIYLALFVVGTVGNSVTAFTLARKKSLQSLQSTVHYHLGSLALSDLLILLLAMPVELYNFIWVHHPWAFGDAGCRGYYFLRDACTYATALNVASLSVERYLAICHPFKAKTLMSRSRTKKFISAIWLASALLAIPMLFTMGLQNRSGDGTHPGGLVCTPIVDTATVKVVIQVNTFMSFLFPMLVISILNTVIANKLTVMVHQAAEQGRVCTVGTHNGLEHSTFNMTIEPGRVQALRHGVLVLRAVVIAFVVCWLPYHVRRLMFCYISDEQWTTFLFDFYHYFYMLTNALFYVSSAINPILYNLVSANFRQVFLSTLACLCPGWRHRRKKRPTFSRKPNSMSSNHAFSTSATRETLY
rat Corticotropin Releasing Factor Receptor (CRF), Crhr1 (gene 58959), sequence (P35353 whole entry, looked up): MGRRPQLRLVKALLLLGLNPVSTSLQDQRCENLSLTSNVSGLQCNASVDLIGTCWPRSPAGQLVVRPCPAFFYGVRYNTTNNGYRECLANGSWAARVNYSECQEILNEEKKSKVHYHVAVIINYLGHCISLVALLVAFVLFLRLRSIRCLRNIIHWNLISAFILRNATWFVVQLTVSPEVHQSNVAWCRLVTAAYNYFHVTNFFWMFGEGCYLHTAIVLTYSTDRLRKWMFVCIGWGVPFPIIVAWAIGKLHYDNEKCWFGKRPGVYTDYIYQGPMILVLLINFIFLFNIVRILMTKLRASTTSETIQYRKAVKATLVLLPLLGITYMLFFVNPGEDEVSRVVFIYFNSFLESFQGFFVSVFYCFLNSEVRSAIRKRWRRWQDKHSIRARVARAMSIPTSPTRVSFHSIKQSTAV
rat Neurokinin-3 Receptor (NK3), Tacr3 (gene 24808), sequence (P16177 whole entry, looked up): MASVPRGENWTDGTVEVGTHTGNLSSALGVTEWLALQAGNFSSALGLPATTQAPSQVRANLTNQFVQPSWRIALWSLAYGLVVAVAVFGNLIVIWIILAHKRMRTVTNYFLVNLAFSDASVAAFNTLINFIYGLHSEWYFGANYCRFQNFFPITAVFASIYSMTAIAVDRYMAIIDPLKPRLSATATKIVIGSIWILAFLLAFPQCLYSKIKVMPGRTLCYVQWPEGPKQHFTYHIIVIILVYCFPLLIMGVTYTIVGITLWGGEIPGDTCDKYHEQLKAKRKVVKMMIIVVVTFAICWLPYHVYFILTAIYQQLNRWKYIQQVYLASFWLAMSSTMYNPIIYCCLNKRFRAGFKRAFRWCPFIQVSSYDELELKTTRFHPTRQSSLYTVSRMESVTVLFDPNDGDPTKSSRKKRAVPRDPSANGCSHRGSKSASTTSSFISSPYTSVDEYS

Turning to `O=C(Nc1ccccc1)Nc1ccnc(Cl)c1`, the AC50 in test [1] was 8.91 µM (active).
In the case of `N#Cc1nn(-c2c(Cl)cc(C(F)(F)F)cc2Cl)c(N)c1S(=O)C(F)(F)F` (stereo unspecified), the result in test [2] was inactive.
Take `N#CC(CCc1ccc(Cl)cc1)(Cn1cncn1)c1ccccc1` (stereo unspecified): in test [3], the outcome was inactive.
Regarding `Cc1c(F)c(F)c(COC(=O)C2C(/C=C(\Cl)C(F)(F)F)C2(C)C)c(F)c1F` (stereo unspecified), the result in [4] and in test [5] was inactive.
As to `CC1COC(Cn2cncn2)(c2ccc(Oc3ccc(Cl)cc3)cc2Cl)O1` (stereo unspecified), the AC50 in [1] is 4.59 µM (active). Besides, the outcome in test [6] was inactive.
In the case of `COc1nc(C)nc(NC(=O)NS(=O)(=O)c2ccccc2CCC(F)(F)F)n1`, the call in [6] and in [7] was inactive.
As for `CCCCNC(=O)OCC#CI`, the AC50 in test [3] is 4.99 µM (active) and 6.92 µM (active); in test [4], 19.2 µM (active) and 1.24 µM (active).
Regarding `CCNc1nc(Cl)nc(NC(C)C)n1`, the result in test [2] and in [5] was inactive.
For the compound `CNC(=S)S`, the result in test [2], in test [5] and in test [8] was inactive.
For `CCON=C(CC)C1=C(O)CC(c2c(C)cc(C)cc2C)CC1=O` (stereo unspecified), the AC50 in [1] is 2.7 µM (active).
For the compound `CO/C=C(/C(=O)OC)c1ccccc1Oc1cc(Oc2ccccc2C#N)ncn1`, in test [6], the compound was called inactive. Moreover, in test [7], the AC50 was 12.6 µM (active) and the compound was classed as inactive.
On to `C=CCC1=C(C)[C@@H](OC(=O)[C@@H]2[C@@H](C=C(C)C)C2(C)C)CC1=O`, for which, in test [6], the AC50 is 39.1 µM (active).
Take `COP(=S)(OC)Oc1nc(Cl)c(Cl)cc1Cl`: the result in test [7] was inactive.
Regarding `C=CCC1=C(C)C(OC(=O)C2C(C=C(C)C)C2(C)C)CC1=O` (stereo unspecified), in test [8], the compound was called inactive.
As to `COC(=O)C(C)Oc1ccc(Oc2ccc(Cl)cc2Cl)cc1` (stereo unspecified), the compound was classed as inactive in test [5] and in test [6].
With `Cc1ccc(-c2c(Cl)nc(C#N)n2S(=O)(=O)N(C)C)cc1`, the AC50 was 5.9 µM (active) in test [3] and 4.08 µM (active) in [1].
As to `CS/C(C)=N/OC(=O)N(C)SN(C)C(=O)O/N=C(\C)SC`, the AC50 in test [3] is 2 µM (active); in test [8] it was 2.97 µM (active).
With `CCCC1COC(Cn2cncn2)(c2ccc(Cl)cc2Cl)O1` (stereo unspecified), in test [7], the AC50 is 25 µM (active).
With `COc1nc(C)nc(NC(=O)NS(=O)(=O)c2ccccc2Cl)n1`, the compound was classed as inactive in test [9] and in test [5].
Take `COC(=O)C=C(C)OP(=O)(OC)OC`: the call in test [7] was inactive.
`COc1ccc(C(c2ccc(OC)cc2)C(Cl)(Cl)Cl)cc1`: the result in [6] was inactive.
Consider `COc1cnc(OC)n2nc(NS(=O)(=O)c3c(OCC(F)F)cccc3C(F)(F)F)nc12`, for which the result in [4] was inactive.
Regarding `CCCCOC(=O)c1ccccc1C(=O)OCCCC`, the result in test [10] was inactive.

As usually defined, the AC50 is the concentration giving half of the maximal activity seen.
